From PMC5540273 (PLoS ONE, 2017)

Each compound was assayed on WNK3. Conditions: concentration: 1 μM, replicates: in singlicate; n = 1.
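Also: KINOMEscan kinase panel screen.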

Row | SMILES | %Inh [%]
1 | Nc1n[nH]c2cnc(-c3ccccc3)cc12 [SB-642124] | 33
2 | CN(c1ccc(NC(=O)Nc2cc(C(F)(F)F)ccc2F)cc1)c1ccnc(Nc2ccc(S(N)(=O)=O)cc2)n1 [GW809893] | 0
3 | CC(C)c1nc(-c2cccc(NS(=O)(=O)c3c(F)cccc3F)c2F)c(-c2ccnc(Nc3ccc(N4CCOCC4)nc3)n2)s1 [GSK2008607] | 23
4 | O=C(Nc1cccc(-c2nn3ncccc3c2-c2ccnc(Nc3ccccc3)n2)c1)c1c(F)cccc1F [GSK198271] | 0
5 | O=C(Nc1ccccc1F)NC1CCN(c2ccnc(Nc3ccc(F)cc3)n2)CC1 [GSK1379800] | 37
6 | Cl.c1ccc(-c2ccc3c(Nc4ccc5[nH]ccc5c4)ccnc3c2)nc1 [GW440138] | 35
7 | COc1ccc(CNC(=O)NC2CCN(c3ccnc(Nc4ccc(F)cc4)n3)CC2)cc1 [GSK1379788] | 23
8 | CN(C)Cc1ccc(-c2ccc3c(Nc4ccc(Oc5ccccn5)cc4)ccnc3c2)o1 [GW567148] | 46
9 | CNC(=O)c1ccccc1Nc1nc(Nc2ccc(N3CCOCC3)cc2)ncc1Cl.Cl [GSK1576028] | 39
10 | CCS(=O)(=O)c1ccc(OC)c(Nc2nccc(-c3c(-c4cccc(NC(=O)c5c(F)cccc5F)c4)nn4ncccc34)n2)c1 [GSK326180] | 18
11 | c1ccc(Oc2ccc(Nc3ccnc4cc(-c5ccc(CNCCN6CCOCC6)o5)ccc34)cc2)nc1 [GW567145] | 43
12 | Cc1ccc(C)c(NC(=O)NC2CCN(c3ccnc(Nc4ccc(F)cc4)n3)C2)c1 (stereo not drawn) [GSK1379720] | 43
